High-throughput results (PubChem BioAssay)
PI4K2A inh: PI4K2A (human) kinase inhibition | 0.13% of 420,000 active | purified PI4K2A, ADP-Glo luminescence, 1 h; hits give low values | Q9BTU6 | activity change, negative = inhibition, % at 76.9 µM | AID 1346378; in the data active = activity change below about -50%; inconclusive = mostly about -30% to -49%
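ADP-Glo luminescence measured ADP generated by PI4K2A enzyme (4 ug/mL before mixing) with 1.2 mM PI substrate (pre-mix) and 300 microM ATP (pre-mix). Tris pH7.5 buffer with MgCl2, Triton X-100; 1 h reaction at ambient temperature.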
Tb PFK block: blocks T. brucei phosphofructokinase; O15648; Potency, µM (titrated, usually from 57.5 µM), hits mostly inhibitors; T. brucei PFK, ADP-Glo luminescence; AID 485367; 0.17% of 330,000 active; also: nearly all actives have a fitted effect of over 60% in size
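Compounds were pin-transferred as a titration series up to 57 uM into substrate buffer (0.5 mM F6P, 0.1 mM ATP, pH 8.0), then 1.25 nM PFK was added and reactions ran 45 min before ADP-Glo detection.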
PI5P4K alpha inh: PI5P4K alpha (human) kinase inhibition. P48426. 1.2% of 330,000 active. max response, %. PI5P4Kalpha enzyme, ADP-Glo luminescence, 60 min; hits give low values; active = max response of -50% or lower; inconclusive = between -30% and -50%; inactive = -30% or higher; also: value at the top dose of about 77 µM
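Quantitative HTS of the MLSMR library against PI5P4Kalpha with substrate. ATP added last at 5 microM final; room temperature, 60 minutes. Remaining ATP depleted, ADP converted and read as luminescence.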
Tb PGK inh: T. brucei PGK inhibition. P07378. PGK/GAPDH coupled, Kinase-Glo luminescence, 60 min. Potency, µM (series often up to 57.5 µM), actives largely listed as inhibitors. 0.043% of 380,000 active. AID 602233; also: nearly all actives have a fitted effect of over 60% in size
Target sequence (P07378 whole entry, looked up): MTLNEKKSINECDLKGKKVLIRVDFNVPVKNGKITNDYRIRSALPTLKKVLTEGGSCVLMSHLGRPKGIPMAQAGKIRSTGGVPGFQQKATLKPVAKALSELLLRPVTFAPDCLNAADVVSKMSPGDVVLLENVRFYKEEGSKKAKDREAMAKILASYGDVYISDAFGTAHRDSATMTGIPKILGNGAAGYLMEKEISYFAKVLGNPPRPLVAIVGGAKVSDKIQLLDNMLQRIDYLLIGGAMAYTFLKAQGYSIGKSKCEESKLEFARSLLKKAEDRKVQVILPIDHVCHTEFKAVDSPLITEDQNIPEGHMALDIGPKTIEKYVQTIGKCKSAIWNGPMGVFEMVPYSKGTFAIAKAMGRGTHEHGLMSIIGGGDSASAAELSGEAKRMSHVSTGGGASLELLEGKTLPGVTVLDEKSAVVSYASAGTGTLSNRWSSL
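Luminescent ATP detection (Kinase-Glo Plus) follows a 60-minute room-temperature incubation, with wells lacking PGK as controls. Buffer: 100 mM TEA (pH 7.6), 5 mM MgCl2, 0.01% Tween-20. Coupling enzyme GAPDH (100 nM final) supplies unstable 1,3-BPG in-well.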
Pin1 inhibitor: human Pin1 inhibition; 0.009% of 390,000 active; Pin1 FP peptide displacement, HiFluor488, 10 min; Q13526; Potency, µM (series often up to 115 µM), actives largely listed as inhibitors; AID 504891; active = well fitted inhibition curve with a large enough effect in the polarisation, with a control signal flat, not every such curve was filed as active; inconclusive = small, poorly fitted or top-dose-only effect, or effect the other way, or a change in a side signal; inactive = no such curve, though single readings can be large or run the other way; the % refers to the polarisation
Target sequence (Q13526 whole entry, looked up): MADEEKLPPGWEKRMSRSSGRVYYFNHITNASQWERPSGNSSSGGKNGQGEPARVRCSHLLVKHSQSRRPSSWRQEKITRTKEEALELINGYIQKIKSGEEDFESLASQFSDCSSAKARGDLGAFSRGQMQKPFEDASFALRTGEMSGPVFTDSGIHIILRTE
Numbers stand for hits; . = inactive; ? = inconclusive; / = no result shown. The full list was thinned out, with hits kept by preference. Unless noted, calls follow the shape of the dose curve; as a rule, active = well fitted curve in the direction sought with a large enough effect; inconclusive = small, poorly fitted or top-dose-only effect, or another doubt; inactive = no such curve, though single readings can be large; an effect the other way counts as inactive or inconclusive.

SMILES | PI4K2A inh | Tb PFK block | PI5P4K alpha inh | Tb PGK inh | Pin1 inhibitor
Cc1nc2scc(-c3ccccc3)c2c(=O)n1N=C1C=CC(=O)C=C1 | . | . | -101 | . | .
N#Cc1c(-c2cccnc2)c2c([nH]c1=O)-c1ccccc1OC2 | . | . | -59 | . | ?
Cc1ccc(-c2cc(-c3ccc(C)o3)nc(N)c2C#N)cc1 | . | . | -90.1 | . | ?
Cc1cccc(NC2=C(NC(=O)c3ccccc3)C(=O)c3ccccc3C2=O)c1 | . | ? | -62 | . | ?
O=C1NC(=S)S/C1=C\c1coc2ccc(O)cc2c1=O | . | ? | -100 | . | .
CCN1C(=O)/C(=C\c2ccc(-c3cccc(C(=O)OC)c3)o2)SC1=Nc1ccc(C(=O)O)cc1 | / | . | / | / | /
COc1ccc(-c2cc(C(F)(F)F)c3c(n2)sc2c(O)cc(=O)[nH]c23)c(OC)c1 | -56 | . | ? | . | ?
CCOc1cc(/C=N/N=C2/NC(=O)C(CC(=O)O)S2)ccc1OCc1ccc(Cl)cc1Cl (stereo not given) | . | . | -63 | ? | /
O=C(c1ccco1)N1CCN(Cc2ccc(Cl)cc2)CC1 | -65 | . | . | . | .
Cc1nnc(SCC(=O)Nc2sc3c(c2C(N)=O)CCCC3)[nH]c1=O | . | . | ? | . | .
C#CCOCCOCCOCCNc1nc(N2CCN(C(=O)CCCCCCCCCCNC(=O)Cn3cc(CCCCCN)nn3)CC2)nc(N2CCN(C(=O)CCCCCCCCCCNC(=O)Cn3cc(CCCCCN)nn3)CC2)n1 | . | ? | -64 | . | .
O=S(=O)(/N=S1\CC=CCN1S(=O)(=O)c1ccccc1)c1ccccc1 (stereo not given) | . | / | -50 | . | .
Cn1nnnc1Sc1ncnc2scc(-c3ccc(C(=O)OC(C)(C)C)cc3)c12 | / | / | / | / | .
O=C(Nc1ccc(Br)cc1)OCCCN1CCC2(CCCCC2)C1=O | . | / | / | / | /
CCN(CC)S(=O)(=O)c1cccc(C(=O)N/N=C/c2ccc(O)c(O)c2O)c1 | . | ? | -70 | . | ?
O=C(N/N=C/c1ccc2c(c1)OCO2)c1cc(-c2ccco2)nc2ccccc12 | . | . | -54.8 | . | ?
CC1CCC(C(C)C)C(OC(=O)C[n+]2cccc(C(N)=O)c2)C1 (stereo not given) | . | . | -75 | . | .
c1ccc(C(O[C@H]2CCCN(CCc3ccc4c(c3)OCO4)C2)c2ccccc2)cc1 | . | / | / | / | /
Oc1ccc(/C=N/NC(=S)N/N=C/c2ccc(O)cc2)cc1 | . | ? | -51 | . | .
C#CCOCCOCCOCCNc1nc(N2CCN(C(=O)CCCCCCCCCCNC(=O)[C@H]([C@@H](C)CC)n3cc(CCCCCN)nn3)CC2)nc(N2CCN(C(=O)CCCCCCCCCCNC(=O)[C@H](CO)n3cc(CCCCCN)nn3)CC2)n1 | . | . | -50 | . | ?
COC(=O)[C@]12C[C@H](CC(=O)N3CCOCC3)C(=O)N(Cc3ccc(Cl)cc3Cl)C1=C[C@H](C1CCCC1)O[C@@H]2C | . | / | / | / | /
CN1C(=O)c2cc(NC(=O)Nc3ccc(F)c(F)c3)ccc2OC[C@H]2O[C@@H](CC(=O)O)CC[C@H]21 | . | / | / | / | /
CCOC(=O)C1=C(C)N(CCCC(=O)O)C(=O)NC1c1ccc([N+](=O)[O-])cc1 (stereo not given) | . | ? | -86 | . | .
O=C(NCc1nnc(-c2cc3ccccc3[nH]2)o1)c1ccccc1 | / | / | / | / | .
S=C(NCCCc1cnc[nH]1)NCCCN(Cc1ccc(Cl)cc1)c1ncc(Br)cn1 | / | / | / | / | .
SMILES | PI4K2A inh | Tb PFK block | PI5P4K alpha inh | Tb PGK inh | Pin1 inhibitor
Nc1ccc(S(=O)(=O)Nc2nccs2)cc1N=Nc1ccccc1[N+](=O)[O-] | . | / | -103 | ? | /
O=S(=O)(c1ccc2c(c1)OCCO2)N1CCN(S(=O)(=O)c2ccc3nc(Cl)c(Cl)nc3c2)CC1 | / | / | / | / | .
COc1ccc(C(=O)c2cc3ccc(O)cc3oc2=O)cc1 | -53 | . | / | / | .
CC(=O)Oc1ccc(C(=O)Nc2ccccc2C(=O)Nc2cccc(C(=O)O)c2)cc1 | . | . | . | . | .
O=C(NN1C(=O)/C(=C\c2ccc(O)c([N+](=O)[O-])c2)SC1=S)c1ccccc1Cl | . | . | -78 | . | ?
CCn1cnc2c(Nc3ccc(CCC(=O)N=C(N)N)cc3)nc(C#N)nc21 | / | / | / | / | .
O=C(NCCc1c[nH]c2ccccc12)c1ccc2c(c1)ncn2C1CCCCC1 | . | / | / | / | /
O=C(Nc1cc(C(F)(F)F)ccc1Cl)C(O)Cc1ccccc1 (stereo not given) | / | / | / | / | .
COc1ccc(C2OCCNC3C2C(=O)N(Cc2ccc(OC)cc2OC)C3Cc2ccccc2)cc1 (stereo not given) | . | / | / | / | /
COc1ccc(F)cc1-c1cc(NC=O)c2ncc(-c3cccc(C(=O)N(C)C)c3)n2c1 | . | / | -51 | / | /
CC(C)CCN1C(=O)c2ccc(C(=O)Nc3ccccc3C(=O)O)cc2C1=O | . | . | -60 | . | .
Cc1cccc(NC(=O)CN2C(=O)N/C(=C/c3ccc(C)o3)C2=O)c1 | . | . | -51 | . | ?
Cc1ccc2c(c1C)NC(C(=O)O)C1CC=CC21 (stereo not given) | . | ? | / | ? | 7.6µM
C#Cc1nc(Nc2cccc(Cl)c2)nc(NC2CCCC2)n1 | / | / | / | / | .
CN(C)S(=O)(=O)c1cccc(NC(=S)N/N=C/c2ccc(O)c(O)c2O)c1 | . | ? | -97 | . | /
CCN1C(=O)/C(=C\c2ccc(-c3ccc([N+](=O)[O-])cc3OC)o2)SC1=Nc1cccc(C(=O)O)c1 | . | . | -50 | . | /
O=C1NC(=S)NC1=Cc1ccco1 | . | / | -93 | ? | ?
O=C1CCCC2=C1C1(CCSC1)N=C(Nc1nc3ccccc3o1)N2 (stereo not given) | / | / | / | / | .
CO/N=C(\C(=O)O)c1csc(NC(=O)CCl)n1 | . | / | / | / | /
Cc1ccc(-c2cc(-c3ccc(Cl)cc3)c(C#N)c(N)n2)o1 | . | . | -92.6 | . | .
Oc1cccc(C=NCc2ccccc2)c1O | . | . | -58 | . | ?
COCCN(C(=O)COC(=O)COc1ccc2c(c1)CCC2)c1c(N)n(Cc2ccccc2)c(=O)[nH]c1=O | . | . | . | . | .
COc1cccc(/C=N/NC(=S)Nc2cccc(S(=O)(=O)N(C)C)c2)c1 | . | . | . | . | ?
COc1ccc(/C=C2\SC(=S)NC2=O)cc1OS(=O)(=O)c1ccc(NC(C)=O)cc1 | . | . | -88.4 | . | .
COc1cccc(/C=C/C(=O)OCC(=O)NCc2ccco2)c1 | . | . | -53 | . | ?
O=C(Nc1ccccc1C(=O)O)c1ccccc1 | . | . | / | / | ?
COC(=O)c1ccc(/C=N/Nc2nc(-c3ccccc3)cs2)cc1 | . | . | . | . | .
NC(=O)C1CCN(c2ncc(-c3ccc4c(c3)OC(F)(F)O4)s2)CC1 | / | / | / | / | .
COCCCNC(=O)C[C@H]1C(=O)N(Cc2ccc(OC)cc2)C2=CCCCC[C@@]21C(=O)OC | . | / | / | / | /
COC(=O)c1sccc1NC(=O)Nc1cc(OC)ccc1OC | . | ? | . | . | .
